The record followed here is PubChem BioAssay AID485364 (National Center for Advancing Translational Sciences (NCATS), 2010).

Each structure is given as a SMILES string. Out of some 360,000 compounds screened, about 11,000 (3.1%) were called active. A call without a number means that no potency is given here. Another 4% or so got no clear call; they are omitted. Calls come from the whole dose curve; as a rule, active = well fitted inhibition curve with a large enough effect; inconclusive = small, poorly fitted or top-dose-only effect; inactive = no such curve, though single readings can be large or run the other way. The full list was thinned out, with actives kept by preference.
Potency is the fitted concentration of half-maximal effect.

For the assay, the target named is Schistosoma mansoni thioredoxin glutathione reductase (TGR) (UniProt Q962Y6). Put plainly: qHTS Assay for the Inhibitors of Schistosoma Mansoni Peroxiredoxins. Note: nearly all actives have a fitted effect of over 60% in size. The note with it: purified TGR, DTNB reduction, TNB absorbance 405 nm; series mostly up to 114 µM. An outline of the steps:
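TGR 20 nM + NADPH 100 uM (dispensed conc.), cpd preinc 15 min RT; start with NADPH (500 uM addition) then DTNB (15 mM addition). Kinetic TNB absorbance, 405 nm filter. Four-parameter Hill fit across titration.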
For `CS(=O)(=O)Nc1cccc(C2=NN(S(=O)(=O)c3ccccc3)C(c3cccs3)C2)c1` (stereo unspecified), the Potency entry was “inactive”.

With `O=C(OCCN1C(=O)c2ccccc2C1=O)Oc1ccccc1`, the Potency entry is “inactive”.

In the case of `Cc1cccc(C(=O)Nc2nnc(Cc3c[nH]c4ccccc34)s2)c1`, the Potency entry was “inactive”.

Regarding `COc1ccc(Cn2c(=O)n(-c3ccccc3C)c(=O)c3c4c(sc32)CN(C(C)=O)CC4)cc1`, the Potency result is “inactive”.

For `Cc1cccc(OCCSc2nc3ccccc3n2CC(=O)N2CCCCC2)c1C`, the Potency entry was “inactive”.

Take `Cc1cccc(NC(=O)c2nnn(CC(=O)Nc3ccc(C(C)C)cc3)c2N)c1C`: the Potency entry is “inactive”.

In the case of `CCOc1ccc(N2C(=O)CN(c3cccc4ccccc34)C2=S)cc1`, the Potency entry is “inactive”.

For `COc1ccc(C2NC(=O)N(C)C3=C2C(=O)N(c2ccc(C(=O)O)cc2)C3)cc1` (stereo unspecified), the Potency entry is “inactive”.

On to `O=C(NCC(c1cccnc1)N1CCc2ccccc21)c1cccc(C(F)(F)F)c1` (stereo unspecified), for which the Potency result was “inactive”.

Consider `Cc1cccc(N2CCN(C(=O)Cn3ncc4c5ccccc5n(C)c4c3=O)CC2C)c1` (stereo unspecified), for which the Potency entry was “inactive”.

Consider `N#Cc1nc(/C=C/c2ccc(F)cc2)oc1NCc1ccc(F)cc1`, for which the Potency entry was “inactive”.

Take `COc1ccccc1CN1CCNC(=O)C1CC(=O)N(C)CC1CCOCC1` (stereo unspecified): the Potency was 50.1 µM (active).

For the compound `COc1ccc(-c2nc(C)c(CCNC(=O)c3ccc(C(F)(F)F)cc3)s2)cc1OC`, the Potency entry was “inactive”.

As to `COc1ccc(-c2cn3c(n2)sc2cc(C(=O)Nc4ccccc4F)ccc23)cc1`, the Potency entry is “inactive”.

Take `O=C(CSc1ccccc1)Nc1ccc(C(=O)Nc2cccc(O)c2)cc1`: the Potency entry is “inactive”.

With `CCC1=Nc2cc(C(=O)NCC(C)c3ccccc3)ccc2Sc2ccc(C)cc21` (stereo unspecified), the Potency result is “inactive”.

In the case of `Cc1cccc(CSc2ccc(-c3cccs3)nn2)c1`, the Potency result was “inactive”.

On to `COc1ccc(-n2c(SC)nc(O)cc2=O)cc1`, for which the Potency entry is “inactive”.

For the compound `CCc1ccccc1NC(=O)[C@@H]1CCC(=O)N1C1OC(=O)c2c1ccc(OC)c2OC` (stereo partly specified), the Potency entry was “inactive”.

Consider `Cc1ccc(-n2ncc3c(=O)n(Cc4cccc(C(F)(F)F)c4)cnc32)cc1C`, for which the Potency result is “inactive”.

On to `CC(C)N(C(=O)CN1CCN(S(=O)(=O)c2ccc(Br)s2)CC1)C(C)C`, for which the Potency entry is “inactive”.

In the case of `O=C1N[C@@H](Cc2ccccc2)C(=O)N2[C@H]1C[C@]1(Br)c3ccccc3N(S(=O)(=O)c3ccccc3)[C@H]21`, the Potency was 22.4 µM (active).

Regarding `CCOC(=O)C1CCCN(C(=O)Cn2ncc3c(C)n(Cc4ccc(F)cc4)c(C)c3c2=O)C1` (stereo unspecified), the Potency entry is “inactive”.

As for `COc1ccccc1Nc1nc(N)nc(N)c1S(=O)(=O)c1ccccc1`, the Potency result was “inactive”.

With `Cc1cccc(NC(=O)CSc2nnc(CNC(=O)c3cccc(C)c3)n2-c2ccccc2)c1`, the Potency result is “inactive”.

For `Cc1ccc(C(=O)Oc2ccc(C(=S)N3CCOCC3)cc2)cc1`, the Potency result was “inactive”.

As to `Cc1ccc(-c2csc(NC3OC(=O)c4ccccc43)n2)cc1` (stereo unspecified), the Potency is 28.2 µM (active).

`CSc1ncc(Cl)c(C(=O)Nc2ccc(S(=O)(=O)N3CCCC(C)C3)cc2)n1` (stereo unspecified): the Potency result is “inactive”.

On to `CCC(C)c1ccc(O)c(/C=N/O)c1` (stereo unspecified), for which the Potency result is “inactive”.

`CN(Cc1ccccc1)S(=O)(=O)c1ccc(F)c(C(=O)Nc2cccc(Cl)c2Cl)c1`: the Potency result was “inactive”.

In the case of `Cc1ccc(-n2nc(-c3ccco3)cc2C(=O)NCc2cccnc2)cc1`, the Potency is 3.55 µM (active).

Regarding `CCCCC(CC)CNC(=O)C1CCN(S(=O)(=O)c2cccc3nsnc23)CC1` (stereo unspecified), the Potency entry is “inactive”.

Consider `CCOC(=O)c1c(NC(=O)/C=C/c2ccc(OC)cc2)sc2c1CCC(C)C2` (stereo unspecified), for which the Potency result is “inactive”.

For the compound `CCN(CC(=O)Nc1cccc(S(N)(=O)=O)c1)Cc1nc2ccccc2c(=O)[nH]1`, the Potency entry is “inactive”.

`Cc1nnc(NC(=O)CCCOc2ccccc2)s1`: the Potency result is “inactive”.

On to `CN1CCN(C2(CNC(=O)COc3ccc(C(C)(C)C)cc3)CCCCC2)CC1`, for which the Potency entry is “inactive”.

Regarding `COc1ccc(C2/C(=C(/O)c3ccc(OC(C)C)cc3)C(=O)C(=O)N2CCCN2CCOCC2)cc1` (stereo unspecified), the Potency was 20 µM (active).

Take `CC1CN(C(=O)N2CCC(C(=O)NCc3cccs3)CC2)c2ccccc2O1` (stereo unspecified): the Potency result was “inactive”.

Take `O=C(COc1ccccc1)OCc1cc(=O)n2nc(-c3cccs3)sc2n1`: the Potency entry was “inactive”.

Turning to `CCOc1cc(C2C(C(=O)OC)=C(C)NC3=C2C(=O)c2ccccc23)ccc1O` (stereo unspecified), the Potency entry is “inactive”.

Regarding `CC1=C(C(=O)Nc2ccccc2Cl)C(c2cccs2)n2ncnc2N1` (stereo unspecified), the Potency result was “inactive”.

As for `C=CCn1c(CSc2nc3ccccc3s2)nnc1SCC(=O)NCc1ccco1`, the Potency is 11.2 µM (active).

As to `Cn1cc(S(=O)(=O)N2CCC(Cc3ccccc3)CC2)c(=O)n(C)c1=O`, the Potency result is “inactive”.

Take `Cc1ccc(Cn2c(CNC(=O)Cc3cccc(C)c3)nc3cccnc32)cc1`: the Potency entry was “inactive”.

`O=Cc1c(N2CCN(c3cccc(Cl)c3)CC2)nc2ccccn2c1=O`: the Potency entry is “inactive”.

Regarding `CCn1c(O)c(N=NC(=O)c2cccc(S(=O)(=O)N3CCCCC3)c2)c2ccccc21`, the Potency entry was “inactive”.

As to `O=C(/C=C/c1ccc(F)cc1)NC(=S)NNC(=O)c1cccnc1`, the Potency result is “inactive”.

For `COC(=O)C1=CN(Cc2ccc(OC)cc2)C=C(C(=O)OC)C1c1ccc(O)c(OC)c1`, the Potency result was “inactive”.

In the case of `Cc1cccc(N(CC(=O)N2CCOCC2)S(C)(=O)=O)c1`, the Potency entry was “inactive”.

Regarding `Cc1cc(C(=O)CCl)c(C)n1CC1COc2ccccc2O1` (stereo unspecified), the Potency was 10 µM (active).

Consider `CC(C)(C)NC(=O)CSc1nc(-c2ccc(F)cc2)cc(C(F)(F)F)n1`, for which the Potency result was “inactive”.

With `COC(=O)c1cccc(Cn2nnc3sc4c(c3c2=O)CCC(C(C)(C)C)C4)c1` (stereo unspecified), the Potency entry was “inactive”.

`N#CCCN1CCN(S(=O)(=O)c2ccc(S(=O)(=O)N3CCCC3)cc2)CC1`: the Potency result was “inactive”.

For the compound `O=C(Cn1ncc2c3ccccc3n(Cc3ccccc3)c2c1=O)NCc1ccccn1`, the Potency result is “inactive”.

In the case of `CCOC(=O)c1ccc(NC(=O)c2nc(SCc3ccc(F)cc3)ncc2Cl)cc1`, the Potency result is “inactive”.

With `COc1ccc(COCCN2CCN(S(=O)(=O)c3ccccc3)CCC2=O)cc1`, the Potency result was “inactive”.

As for `CCOC(=O)c1ccc(-c2ccc(C(=O)Nc3cccnc3)o2)cc1`, the Potency result was “inactive”.

Regarding `O=C(Nc1ccc(OC(F)(F)F)cc1)C1CCCN(S(=O)(=O)c2ccc(Br)s2)C1` (stereo unspecified), the Potency entry was “inactive”.

With `CCCCn1c(=N)c(S(=O)(=O)c2ccccc2)cc2c(=O)n3cccc(C)c3nc21`, the Potency result is “inactive”.

As to `CCc1nn(CC(=O)N2CCN(c3cccc(C(F)(F)F)c3)CC2)c(=O)c2cc3occc3n12`, the Potency entry is “inactive”.

`CCCSc1ncc(Cl)c(C(=O)Nc2c(C(=O)Nc3ccccc3)oc3ccccc23)n1`: the Potency result is “inactive”.

For the compound `O=S(=O)(NCCCN1CCOCC1)c1ccc(F)c(Cl)c1`, the Potency result is “inactive”.

Regarding `Cc1c(Cl)cccc1NC(=O)NCc1ccc(C)n1C`, the Potency was 35.5 µM (active).

In the case of `Oc1ccc2ccccc2c1C=Nc1ccccc1`, the Potency was 12.6 µM (active).

As to `NC(=O)CSc1c[nH]c2ccccc12`, the Potency result was “inactive”.

`CC(C)CNC(=O)CC(c1ccccc1)c1c(O)ccc2ccccc12` (stereo unspecified): the Potency entry was “inactive”.

For the compound `Cc1occc1C(=O)N1CCCc2ccccc21`, the Potency was 44.7 µM (active).

For `O=C(COc1ccccc1F)Nc1ccc(C(=O)OCc2cc(=O)n3nc(C4CC4)sc3n2)cc1`, the Potency entry is “inactive”.

`COc1ccc(-c2cc(-c3nc(-c4cc(OC)c(OC)c(OC)c4)no3)[nH]n2)c(OC)c1`: the Potency result is “inactive”.

In the case of `COc1ccc(CNC(=O)Cc2coc3ccc(C(C)C)cc23)cc1`, the Potency entry was “inactive”.

`Cc1nc2ccccn2c(=O)c1NC(=O)c1cccs1`: the Potency result was “inactive”.

For `CN(C)S(=O)(=O)c1ccc(NC(=O)N2CCOCC2)cc1`, the Potency result is “inactive”.

Turning to `CCN1CCN(C(c2ccc(C)cc2)c2c(O)cc(C)n(Cc3ccco3)c2=O)CC1` (stereo unspecified), the Potency was 4.47 µM (active).

As for `CC[C@]1(c2ccccc2OC)C(=O)N(C(=O)OC)N1C(=O)OC`, the Potency was 31.6 µM (active).

In the case of `O=c1cc2nc(-c3ccccc3)nc(SCCOc3ccc(Cl)cc3)n2[nH]1`, the Potency result was “inactive”.

With `CC(C)(C)OC(=O)N1CCC(c2c(C(=O)NCc3ccccn3)cnn2-c2ccc(F)cc2)CC1`, the Potency result is “inactive”.

Turning to `CCN(CC(=O)Nc1cccc(S(=O)(=O)N2CCCCC2)c1)Cc1ccccc1`, the Potency entry was “inactive”.

With `CN(C)CCCn1c(N)c(C#N)c2nc(C#N)c(C#N)nc21`, the Potency was 20 µM (active).

In the case of `COc1cc(-c2nc(S(=O)(=O)c3ccc(Cl)cc3)c(N(C)C)o2)cc(OC)c1OC`, the Potency was 25.1 µM (active).

As to `CCCCNC(=O)c1ccc2c(c1)NC(=O)C(C(C)C)N2` (stereo unspecified), the Potency entry is “inactive”.

On to `CC(C)c1ccc(OCC(=O)N(Cc2ccc(N(C)C)cc2)C2CCS(=O)(=O)C2)cc1` (stereo unspecified), for which the Potency entry was “inactive”.

As to `C=CCn1c(SCC(=O)NC(=O)Cc2ccccc2)nc2ccccc2c1=O`, the Potency was 89.1 µM (active).

Take `Cc1ccn(C(CC(=O)c2ccc(Br)cc2)C(=O)O)n1` (stereo unspecified): the Potency is 8.91 µM (active).

For `O=C(CN1C(=O)COc2ccccc21)Nc1ccc(F)cc1`, the Potency is 70.8 µM (active).

For `CCOc1cccc(NC(=O)c2ccc(F)c(S(=O)(=O)N(CC)c3cccc(C)c3)c2)c1`, the Potency entry is “inactive”.

For the compound `COc1cc(C(=O)NCCc2csc3nc(-c4ccccc4C)nn23)cc(OC)c1OC`, the Potency result was “inactive”.

As for `CC(C)CN1CCN(Cc2ccccc2C(F)(F)F)CC1CCO` (stereo unspecified), the Potency entry was “inactive”.

Take `CCOCCCNC(=O)c1c(NC(=O)Cc2coc3ccc(C)cc23)sc2c1CCC2`: the Potency result was “inactive”.

Consider `O=C(/C=C\NCC(=O)c1ccccc1)c1ccccc1`, for which the Potency was 28.2 µM (active).

Regarding `Cc1ccc(/C=C(\C#N)C(=O)Nc2cccc3ncccc23)o1`, the Potency was 20 µM (active).

`O=C(CCCn1c(=O)c2cccn2c2cccnc21)NCc1ccc(F)cc1`: the Potency result is “inactive”.

Take `O=c1oc(-c2ccco2)nc2sc3c(c12)CCCCC3`: the Potency entry is “inactive”.

As to `CCOc1cc2[nH]c(=O)n(Cc3ccc(C(=O)NCCN(CC)CC)cc3)c(=O)c2cc1OCC`, the Potency result is “inactive”.

With `CCc1ccccc1NC(=O)N1CCC2(CC1)Oc1ccccc1C(=O)N2Cc1ccccc1F`, the Potency result is “inactive”.

On to `O=C(CCN1C(=O)c2ccccc2C1=O)Nc1cccc(F)c1`, for which the Potency entry was “inactive”.

With `CCC1(CC)Cc2ccccc2-c2nc(CCl)[nH]c(=O)c21`, the Potency is 3.16 µM (active).

Take `Cc1ccccc1CSc1nc2c([nH]c3ccccc32)c(=O)n1C`: the Potency result was “inactive”.

With `NC(=O)C1CCN(C(=O)c2cccc(NC(=O)c3nsc4ccccc34)c2)CC1`, the Potency entry is “inactive”.

With `Cn1c(=O)c2c(SCC(=O)N3CCc4ccccc43)nc(-c3ccc(Cl)cc3)nc2n(C)c1=O`, the Potency entry was “inactive”.

On to `CCCc1nn2c(=O)cc(COC(=O)c3ccc(NC(=O)COc4ccc(F)cc4)cc3)nc2s1`, for which the Potency result was “inactive”.

As for `CCC(CC)NC(=O)/C=C/c1cccc([N+](=O)[O-])c1`, the Potency entry was “inactive”.
